38 molecules from PubChem BioAssay (NCI) can be followed below.

Structures are written as SMILES. About 83,000 compounds went through this panel and 20% of them were active in at least one assay; those are over-represented in the sample as a whole.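 Treatment: one concentration, 48 hours, 96-well format. Scoring: percent growth, with anything below 10 considered active.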 Calls of active or inactive are those of the source.

One experiment concerns 786-0 renal. Briefly: NCI-60 one-dose screen, 48 h (100 = growth as untreated, 0 = no growth, -100 = all killed). As to conditions: 10 µM unless noted.
For the molecule `O=C(C=P(c1ccccc1)(c1ccccc1)c1ccccc1)CCl`, the growth was -75.8% (active).
As for `O=C(c1ccccc1)N(CCCCl)C(=O)N(CCCCl)C(=O)c1ccccc1`, the growth was 94.6% (inactive).
In the case of `Oc1c(-c2cc(C(F)(F)F)[nH]n2)cc(Cl)c(OCc2ccc(Cl)cc2)c1-c1ccc(Cl)c(C(F)(F)F)c1`, the growth was -21.4% (active).
For `O=C(C(=O)c1cccnc1)c1cccnc1`, the growth is 101% (inactive).
In the case of `COc1c(B(O)O)cccc1-c1nc2ccc3[nH]ncc3c2c2c1CCCC2`, the growth is 25.9% (inactive).
For the molecule `Fc1ccc(-c2nnc(N3CCOCC3)c3ccccc23)cc1`, the growth was 105% (inactive).
With `COc1cc(C)c2c(=O)c3c(oc2c1)C(=O)c1c(O)c(OC)cc(O)c1C3=O`, the growth was 20% (inactive).
For the molecule `COc1ccc(C2=CC(c3ccc(OC)cc3Br)N3C=CSC3=N2)cc1` (configuration not stated), the growth was 83.7% (inactive).
Take `CC1=C(C(=O)Nc2ccc(F)cc2)C(c2ccc(Cl)cc2)C2=C(CC(C)(C)CC2=O)N1` (configuration not stated): the growth is 88.3% (inactive).
Take `Cc1ccc(NC(=O)c2nc(S(C)=O)oc2-c2ccc(F)cc2)cc1Nc1nccc(-c2cccnc2)n1` (configuration not stated): the growth was 54.6% (inactive).
The same measure, in the same setting: under `COc1ccc(C(=O)c2c(N)nc3n2CCCC3)cc1OC` stands 100% (inactive).
The same measure, in the same setting: under `CC1CN(CCCOC(=O)Nc2ccc(Cl)cc2)CCN1C(C)(C)C` (configuration not stated) stands 99.3% (inactive).
Still for that read-out and setting: next, `CCN(CC)c1ccc2nc3c4ccccc4c(=O)cc-3n(-c3ccccc3)c2c1`: 4.36% (active).
As to `C=CCOc1c(Br)cc(Br)cc1Br`, the growth was 102% (inactive).
Regarding `Brc1ccccc1Cn1c(-c2cncs2)nc2ccccc21`, the growth was 90.6% (inactive).
As for `CCN(CC)CCCNc1cccc2c(C)cc(OC)nc12`, the growth was 94.6% (inactive).
As to `O=C(NO)c1ccc(NCc2csc3ccccc23)cc1`, the growth was 71.3% (inactive).
Still for that read-out and setting: next, `CCNS(=O)(=O)c1ccc(C)cc1`: 110% (inactive); `CC(=O)[C@@]1(O)[C@H](C)C[C@H]2[C@@H]3C=C(C)C4=Cc5c(cnn5-c5ccccc5)C[C@]4(C)[C@H]3[C@@H](O)C[C@@]21C`: -9.28% (active).
Still for that read-out and setting: next, `COc1ccc(-c2nc(-c3ccccc3OCc3ccccc3OC)nc(C)c2C(C)=O)cc1`: 91.3% (inactive).
With `COc1ccc(C2CC(c3cccc(Nc4ccnc5cc(Cl)ccc45)c3)=NN2c2ccccc2)cc1` (configuration not stated), the growth is 91.8% (inactive).
Consider `COc1ccc(/C(=C\c2ccc3c(c2)OCO3)C(=O)Nc2nc3ccc(F)cc3s2)cc1OC`, for which the growth was 92.1% (inactive).
On to `Cc1cc(NC(=O)C2c3ccccc3C(=O)N(CC(C)C)C2c2cccs2)no1` (configuration not stated), for which the growth is -32.6% (active).
With `CC(C)N=C1CCCC1C(=S)SSC(=S)C1CCCC1=NC(C)C` (configuration not stated), the growth was 91.4% (inactive).
As to `COCCCNCC(=O)Nc1c(C)cccc1C`, the growth is 93.8% (inactive).
For the molecule `Clc1ccc(Nc2ncnc3c2sc2ncccc23)cc1`, the growth was 13.6% (inactive).
Same read-out and setting: under `CNC(=O)c1cc(Oc2ccc(NC(=O)c3nc(S(C)(=O)=O)sc3-c3ccc(F)cc3)cc2)ccn1` stands 98.3% (inactive).
As for `O=C(/C=C/c1ccccc1)C(Br)C(Br)c1ccccc1` (configuration not stated), the growth was -80.2% (active).
As to `C#CC[C@@H]1C[C@]2(C)[C@H]3CC[C@@H]4[C@H]5C(C(=C)C)CC[C@]5(C(=O)NCCN(CCN)CCN)CC[C@@]4(C)[C@]3(C)CC[C@H]2C(C)(C)[C@H]1OC(C)=O` (some centres not stated), the growth was 90.3% (inactive).
Turning to `[Ag].[Ag].[NH-]S(=O)(=O)c1ccc(N=Nc2cc(N=Nc3ccc(S([NH-])(=O)=O)cc3)c3c(NC(=O)C(Cl)Cl)cccc3c2OC(=O)C(Cl)Cl)cc1.[c-]1nccs1.[c-]1nccs1`, the growth was 106% (inactive).

The subject of the next experiment is COLO 205 colon. Described as above. As to conditions: 10 µM unless noted.
Take `O=C(C=P(c1ccccc1)(c1ccccc1)c1ccccc1)CCl`: the growth is -53.9% (active).
On to `CS(=O)(=O)Nc1cc(-c2cc3ncc(C#N)c(Nc4ccc(Oc5ccccc5)c(Cl)c4)c3s2)cnc1Cl`, for which the growth is 66.9% (inactive).
On the same count and under the same terms, under `O=C(c1ccccc1)N(CCCCl)C(=O)N(CCCCl)C(=O)c1ccccc1` stands 102% (inactive); under `CCCCn1c(-c2ccc(F)cc2)nc2cc(OC)c(OC)cc2c1=O`, 121% (inactive); under `Cc1ccccc1N1C(c2ccccc2)=NNC12C=CC(=O)c1c(O)cccc12` (configuration not stated), 95.7% (inactive).
On the same count and under the same terms, next, `O=C(C(=O)c1cccnc1)c1cccnc1`: 174% (inactive).
Take `COc1c(B(O)O)cccc1-c1nc2ccc3[nH]ncc3c2c2c1CCCC2`: the growth is 4.2% (active).
Take `COC(=O)c1cc2oc(/C=N/NC(=O)c3cc4oc(-c5cccc(C(F)(F)F)c5)cc4[nH]3)cc2n1Cc1ccccc1`: the growth is 118% (inactive).
`Fc1ccc(-c2nnc(N3CCOCC3)c3ccccc23)cc1`: the growth is 89.6% (inactive).
On to `COc1cc(C)c2c(=O)c3c(oc2c1)C(=O)c1c(O)c(OC)cc(O)c1C3=O`, for which the growth was 109% (inactive).
With `COc1ccc(C2=CC(c3ccc(OC)cc3Br)N3C=CSC3=N2)cc1` (configuration not stated), the growth was 80.3% (inactive).
Regarding `CC1=C(C(=O)Nc2ccc(F)cc2)C(c2ccc(Cl)cc2)C2=C(CC(C)(C)CC2=O)N1` (configuration not stated), the growth is 97% (inactive).
On the same count and under the same terms, next, `Cc1ccc(NC(=O)c2nc(S(C)=O)oc2-c2ccc(F)cc2)cc1Nc1nccc(-c2cccnc2)n1` (configuration not stated): 54% (inactive); `COc1ccc(C(=O)c2c(N)nc3n2CCCC3)cc1OC`: 107% (inactive).
Turning to `CC1CN(CCCOC(=O)Nc2ccc(Cl)cc2)CCN1C(C)(C)C` (configuration not stated), the growth was 102% (inactive).
Take `CCN(CC)c1ccc2nc3c4ccccc4c(=O)cc-3n(-c3ccccc3)c2c1`: the growth was -55.1% (active).
`C=CCOc1c(Br)cc(Br)cc1Br`: the growth is 103% (inactive).
Turning to `Brc1ccccc1Cn1c(-c2cncs2)nc2ccccc21`, the growth was 84.9% (inactive).
As to `CCN(CC)CCCNc1cccc2c(C)cc(OC)nc12`, the growth was 87.4% (inactive).
Consider `O=C(NO)c1ccc(NCc2csc3ccccc23)cc1`, for which the growth was 50.1% (inactive).
On to `CCNS(=O)(=O)c1ccc(C)cc1`, for which the growth was 113% (inactive).
For the molecule `CC(=O)[C@@]1(O)[C@H](C)C[C@H]2[C@@H]3C=C(C)C4=Cc5c(cnn5-c5ccccc5)C[C@]4(C)[C@H]3[C@@H](O)C[C@@]21C`, the growth was -23.8% (active).
Turning to `O=C1OC(c2ccc(-c3ccccc3)cc2)=C/C1=C/c1c(Cl)cccc1Cl`, the growth is 103% (inactive).
Consider `COc1ccc(-c2nc(-c3ccccc3OCc3ccccc3OC)nc(C)c2C(C)=O)cc1`, for which the growth was 86.7% (inactive).
With `COc1ccc(C2CC(c3cccc(Nc4ccnc5cc(Cl)ccc45)c3)=NN2c2ccccc2)cc1` (configuration not stated), the growth is 80.4% (inactive).
On the same count and under the same terms, under `Cc1cc(C)c2c(NC(=O)Nc3ccc(Cl)c(Cl)c3)n[nH]c2n1` stands 106% (inactive); under `COc1ccc(/C(=C\c2ccc3c(c2)OCO3)C(=O)Nc2nc3ccc(F)cc3s2)cc1OC`, 106% (inactive).
Regarding `Cc1[nH]n(C(=O)c2ccncc2)c(=O)c1N=Nc1ccc(O)c(C(=O)O)c1`, the growth was 113% (inactive).
For `Cc1cc(NC(=O)C2c3ccccc3C(=O)N(CC(C)C)C2c2cccs2)no1` (configuration not stated), the growth is -83.9% (active).
On to `CC(C)N=C1CCCC1C(=S)SSC(=S)C1CCCC1=NC(C)C` (configuration not stated), for which the growth is 88.8% (inactive).
On to `COCCCNCC(=O)Nc1c(C)cccc1C`, for which the growth is 109% (inactive).
`Clc1ccc(Nc2ncnc3c2sc2ncccc23)cc1`: the growth was 30.2% (inactive).
With `CNC(=O)c1cc(Oc2ccc(NC(=O)c3nc(S(C)(=O)=O)sc3-c3ccc(F)cc3)cc2)ccn1`, the growth is 69.1% (inactive).
On to `O=C(/C=C/c1ccccc1)C(Br)C(Br)c1ccccc1` (configuration not stated), for which the growth is -74.2% (active).
In the case of `C#CC[C@@H]1C[C@]2(C)[C@H]3CC[C@@H]4[C@H]5C(C(=C)C)CC[C@]5(C(=O)NCCN(CCN)CCN)CC[C@@]4(C)[C@]3(C)CC[C@H]2C(C)(C)[C@H]1OC(C)=O` (some centres not stated), the growth was 69.3% (inactive).
As for `[Ag].[Ag].[NH-]S(=O)(=O)c1ccc(N=Nc2cc(N=Nc3ccc(S([NH-])(=O)=O)cc3)c3c(NC(=O)C(Cl)Cl)cccc3c2OC(=O)C(Cl)Cl)cc1.[c-]1nccs1.[c-]1nccs1`, the growth was 6.93% (active).
On to `Oc1ccc(-c2cnc(-c3ccccc3)[nH]2)c(O)c1`, for which the growth was 117% (inactive).
